Only a selection was taken, and hits are over-represented in it overall.
SARS PLpro yeast = blocks SARS-CoV papain-like protease in a yeast assay; S. cerevisiae expressing SARS-CoV PLpro, growth rescue; Potency, µM (highest dose often 32.9 µM), without a hit: at the top dose activity, positive = growth rescue, actives largely listed as activators; 0.19% of 330,000 active; also: potency is read from the fitted curve at half-maximal effect; 0% is about no effect; nearly all actives have a fitted effect of over 55% in size
CHX counter = counter-screen hit for Shiga toxin inhibitors, cycloheximide | cell reporter, cycloheximide protein synthesis inhibition counterscreen | 12% of 300,000 active | AID 2314 | max response, %; in the data active = max response mostly above about 13%, no sharp cut-off; inactive = mostly below about 14%; also: read at 38.3 µM for the half of the compounds with a filed dose; 0% is about no effect
Shiga toxin inh = blocks Shiga toxin action in Vero cells | Vero cells, Shiga toxin protein synthesis inhibition reporter | inhibition, % at 38.7 µM | 9.2% of 290,000 active; in the data active = inhibition mostly above about 28%, no sharp cut-off; inactive = mostly below about 43%; also: 0% is about no effect
NS1 inh = inhibitors of influenza NS1 protein function | Potency, µM (highest dose often 46.1 µM), without a hit: at the top dose activity, positive = more growth | 0.4% of 270,000 active | AID 2326; also: potency is read from the fitted curve at half-maximal effect; actives are rising curves; nearly all actives have a fitted effect of over 50% in size
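Growth recovery, yeast-based: influenza A NS1 expressed in S. cerevisiae causes slow growth, and suppressors are detected by OD600. The parent strain without NS1 is used as positive control.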
TbPYK inhibitor = inhibitors of Trypanosoma brucei pyruvate kinase. 0.12% of 410,000 active. AID 624173. TbPYK enzyme, Kinase-Glo Plus ATP luminescence, 45 min. Potency, µM (doses to about 76.8 µM), for inactives: at the highest dose activity, negative = inhibition, actives largely listed as inhibitors. Q57TT1; active = well fitted curve in the direction sought with a large enough effect; an effect the other way counts as inactive or inconclusive; also: potency is read from the fitted curve at half-maximal effect; % is scaled to controls: 0 for no effect and ±100 for the full control effect; nearly all actives have a fitted effect of over 50% in size
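Luminescence from Kinase-Glo Plus, added after a 45-minute room-temperature reaction, served as the end-point read-out. The enzyme and substrate were preincubated with compound before ADP (130 uM final) initiated turnover. Concentration-effect curves came from normalized qHTS data.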
LmPK inh = blocks Leishmania mexicana pyruvate kinase activity. Q27686. purified LmPK, Kinase-Glo ATP luminescence, 1 h. Potency, µM (doses to about 57.5 µM), for inactives: at the highest dose activity change, negative = inhibition, most hits filed as inhibitors. 0.37% of 290,000 active. AID 1721; active = well fitted curve in the direction sought with a large enough effect; an effect the other way counts as inactive or inconclusive; also: potency is read from the fitted curve at half-maximal effect; % is scaled to controls: 0 for no effect and ±100 for the full control effect
Target sequence (Q27686 whole entry, looked up): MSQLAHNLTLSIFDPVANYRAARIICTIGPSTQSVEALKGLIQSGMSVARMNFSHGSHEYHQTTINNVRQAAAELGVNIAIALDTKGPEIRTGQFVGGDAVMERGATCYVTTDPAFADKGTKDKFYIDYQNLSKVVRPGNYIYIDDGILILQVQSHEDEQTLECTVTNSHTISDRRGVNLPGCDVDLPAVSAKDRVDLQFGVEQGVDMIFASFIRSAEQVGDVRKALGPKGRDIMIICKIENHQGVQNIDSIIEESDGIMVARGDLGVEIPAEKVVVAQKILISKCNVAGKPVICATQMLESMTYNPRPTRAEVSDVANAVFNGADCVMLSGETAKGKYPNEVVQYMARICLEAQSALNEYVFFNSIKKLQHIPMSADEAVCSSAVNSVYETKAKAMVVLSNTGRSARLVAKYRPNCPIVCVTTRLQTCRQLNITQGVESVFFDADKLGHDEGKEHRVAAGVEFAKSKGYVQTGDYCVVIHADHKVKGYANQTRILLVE
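qHTS format; LmPK 0.1 nM; substrates PEP 0.5 mM and ADP 0.1 mM. One-hour room-temperature incubation, then coupled luciferase luminescence; 0.5 nM enzyme wells mark activation.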
Starred values were filed as active, the others as inactive; [ ] = remark or other dose. Unless noted, calls follow the shape of the full dose curve.

For O=C(c1cc2c(=O)n3ccccc3nc2s1)N1CCN(c2cccc(Cl)c2)CC1 the results were SARS PLpro yeast -2.4%, CHX counter 1.7, Shiga toxin inh -4.1, NS1 inh 13.4%, TbPYK inhibitor -1.2% and LmPK inh 0.0%.
`Cc1ccc(CNC(=O)Cn2nnc(C(=O)Nc3cccc(C)c3C)c2N)cc1` gave SARS PLpro yeast 2.5%, CHX counter -1.4, Shiga toxin inh -8.0, NS1 inh -2.8%, TbPYK inhibitor 0.2% and LmPK inh 1.6%.
Screening COc1cccc(C2=NOC(C(=O)Nc3c(C)n(C)n(-c4ccccc4)c3=O)C2)c1 (centres undefined) returned SARS PLpro yeast 2.5%, CHX counter 0.8, Shiga toxin inh -5.7, NS1 inh -3.7%, TbPYK inhibitor -1.5% and LmPK inh 0.3%.
Screening CC(C(=O)NC1CCCCC1)N(Cc1ccc(F)cc1)C(=O)c1snc(C(N)=O)c1N (centres undefined) returned SARS PLpro yeast 2.3%, CHX counter -8.3, Shiga toxin inh -10.9, NS1 inh -3.5%, TbPYK inhibitor -12.4% and LmPK inh 1.3%.
`C[C@H]1O[C@@H](n2cnc3c(N)ncnc32)C[C@@H]1OP(=O)(O)OP(=O)(O)OP(=O)(O)O` gave CHX counter 13.2 and Shiga toxin inh 5.1.
For O=C(Nc1ccccc1O)c1ccccc1O the results were SARS PLpro yeast -17.6%, CHX counter 31.9*, Shiga toxin inh 53.5*, NS1 inh -193.3%, TbPYK inhibitor 3.9% and LmPK inh -7.2%.
Screening Cc1ccc(NC(=O)c2noc3c2CCC3)cc1C returned SARS PLpro yeast -0.3%, CHX counter 27.9*, Shiga toxin inh 93.3*, TbPYK inhibitor -15.6% and LmPK inh 11.4%.
`Cn1nc2sc3ccccc3n2c(=O)c1=O` gave SARS PLpro yeast -0.1%, CHX counter 2.9, Shiga toxin inh -1.9, NS1 inh 4.3%, TbPYK inhibitor 0.6% and LmPK inh 1.2%.
For CC[C@H](C)[C@@H](C(=O)NCCCCCCCCCCC(=O)N1CCN(C(=O)OC(C)(C)C)CC1)n1cc(CCCCCNC(=O)OC(C)(C)C)nn1 the results were SARS PLpro yeast -2.5% and TbPYK inhibitor 3.3%.
Screening CCN(CC)c1ccc(/C=N/NC(=O)c2cccc(S(=O)(=O)Nc3ccccc3OC)c2)c(O)c1 returned SARS PLpro yeast 1.78µM*, CHX counter -2.6, Shiga toxin inh -2.2, NS1 inh 23.8%, TbPYK inhibitor 0.5% and LmPK inh 0.8%.
For Cc1ccc2c(c1)COc1c3ccc(C(=O)NCC4CC4)cc3nn1-2 the results were SARS PLpro yeast -0.7%, CHX counter 30.4*, Shiga toxin inh 53.9*, NS1 inh -45.4%, TbPYK inhibitor -2.0% and LmPK inh 5.8%.
`CC1CCc2c(sc3nnn(Cc4ccccc4)c(=O)c23)C1` (centres undefined) gave TbPYK inhibitor -8.5%.
Cc1ccc(S(=O)(=O)N2CCOCC2)cc1NC(=O)COC(=O)/C=C/c1ccc(F)cc1 was read as SARS PLpro yeast -4.3% and TbPYK inhibitor -1.3%.
`Cc1ccc(SCC(=O)NCCc2ccccc2)cc1` gave SARS PLpro yeast -7.2%, CHX counter 14.0*, Shiga toxin inh 17.5, NS1 inh 23.9%, TbPYK inhibitor 0.1% and LmPK inh 1.7%.
For COc1ccc2cc(CCC(C)=O)ccc2c1 the results were SARS PLpro yeast 1.3%, CHX counter 56.2*, Shiga toxin inh 92.1*, NS1 inh -31.2%, TbPYK inhibitor 1.6% and LmPK inh -8.4%.
Screening C=CCn1c(CCSCc2ccc(OC)c(C)c2)n[nH]c1=S returned SARS PLpro yeast 0.3%, CHX counter -1.7, Shiga toxin inh -5.4, TbPYK inhibitor 7.94µM* and LmPK inh 3.7%.
`COc1ccc(-c2cnn3c4c(c(C)nc23)CCN4C(C)C)cc1OC` gave SARS PLpro yeast -1.7%, CHX counter 26.8*, Shiga toxin inh 47.0*, NS1 inh 3.1%, TbPYK inhibitor 2.6% and LmPK inh 1.7%.
For CC1CCC2(CC1)NC(=O)N(CC(=O)Nc1ccc3c(c1)OCCO3)C2=O (centres undefined) the results were SARS PLpro yeast 0.2%, CHX counter 41.2*, Shiga toxin inh 70.6*, TbPYK inhibitor 4.4% and LmPK inh 2.4%.
For CC(C)=CCOc1ccc([C@@H]2COc3c(ccc4c3C=CC(C)(C)O4)C2)c(O)c1 the results were TbPYK inhibitor 3.7%.
For CCc1ccc(-c2cn(-c3nc(C)cc(C)n3)c(=N)o2)cc1 the results were SARS PLpro yeast -7.8%, CHX counter 22.9*, Shiga toxin inh 46.1, NS1 inh -17.6%, TbPYK inhibitor -0.1% and LmPK inh -1.1%.
Screening Cc1ccc(CNC(=O)Nc2ccccc2)n1C returned SARS PLpro yeast -0.7%, CHX counter 17.2*, Shiga toxin inh 27.9, NS1 inh -2.6%, TbPYK inhibitor -3.0% and LmPK inh 3.1%.
`Cc1cccc(-n2cc(-c3ccc([N+](=O)[O-])cc3)[nH]c2=S)c1` gave SARS PLpro yeast -1.4%, CHX counter 24.1*, Shiga toxin inh 104.7*, NS1 inh 17.8%, TbPYK inhibitor -18.7% and LmPK inh -7.2%.
`CC1COc2c3ccccc3nn21` (centres undefined) gave TbPYK inhibitor -13.0%.
`C=CCn1c(-c2cc(Cl)ccc2OC)n[nH]c1=S` gave SARS PLpro yeast 1.0%, CHX counter -2.0, Shiga toxin inh -8.2, NS1 inh 7.1%, TbPYK inhibitor inconclusive and LmPK inh 12.6µM*.
For COc1ccc(C)cc1NC(=O)Cn1c(=O)ccc2cc(S(=O)(=O)N3CCC(C)CC3)ccc21 the results were TbPYK inhibitor 2.4%.
Screening CC(=O)N1c2ccccc2C(=O)C1N1CCN(c2cc(Cl)ccc2C)CC1 (centres undefined) returned TbPYK inhibitor -2.1%[15.4 µM].
`CC(=O)Nc1cc2nn(-c3ccccc3)nc2cc1C` gave SARS PLpro yeast -4.4%, CHX counter 59.4*, Shiga toxin inh 82.9*, NS1 inh 1.0%, TbPYK inhibitor -2.3% and LmPK inh -6.0%.
Screening S=C(NCCc1ccc(Cl)cc1)NC1CCCCC1 returned SARS PLpro yeast -12.0%, CHX counter 55.6*, Shiga toxin inh 103.0*, NS1 inh -122.5%, TbPYK inhibitor -8.7% and LmPK inh -4.6%.
